According to PubChem BioAssay AID1159580 (chemical genetic matrix, 2015):
About 2,000 (36%) of roughly 5,500 compounds were called active. Inconclusive results (about 18%) are left out. Rule as the data show it: active = normalized growth mostly below about 0.91 (no sharp cut-off); inconclusive = no clear call, values can overlap the other calls; inactive = mostly above about 0.92. This is one part of the list.

Experiment: chemical genetic growth profiling, strain panel (AID 1159580);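 also: tested at 20 µM; growth read once vehicle control cultures reached saturation at 30 °C; 1 = growth at the plate median or of vehicle wells; lower values mean less growth of the strain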
Settings: growth OD
[1] = S. cerevisiae deletion strains, locus YAL013W, strain DEP1, stronger effect = lower value
[2] = S. cerevisiae deletion strains, locus YBR229C, strain ROT2, stronger effect = lower value
[3] = S. cerevisiae deletion strains, locus YDL101C, strain DUN1, stronger effect = lower value
[4] = S. cerevisiae deletion strains, locus YDR150W, strain NUM1, stronger effect = lower value
[5] = S. cerevisiae deletion strains, locus YEL061C, strain CIN8, stronger effect = lower value
[6] = S. cerevisiae deletion strains, locus YGR078C, strain PAC10, stronger effect = lower value
[7] = S. cerevisiae deletion strains, locus YHR030C, strain SLT2, stronger effect = lower value
[8] = S. cerevisiae deletion strains, locus YHR087W, strain rtc3, stronger effect = lower value
[9] = S. cerevisiae deletion strains, locus YJL187C, strain SWE1, stronger effect = lower value
[10] = S. cerevisiae deletion strains, locus YJR043C, strain POL32, stronger effect = lower value
[11] = S. cerevisiae deletion strains, locus YJR075W, strain HOC1, stronger effect = lower value
[12] = S. cerevisiae deletion strains, locus YKL190W, strain CNB1, stronger effect = lower value
[13] = S. cerevisiae deletion strains, locus YLR039C, strain RIC1, stronger effect = lower value
[14] = S. cerevisiae deletion strains, locus YLR058C, strain SHM2 (second series), stronger effect = lower value
[15] = S. cerevisiae deletion strains, locus YLR085C, strain ARP6, stronger effect = lower value
[16] = S. cerevisiae deletion strains, locus YLR262C, strain YPT6, stronger effect = lower value
[17] = S. cerevisiae deletion strains, locus YML094W, strain GIM5, stronger effect = lower value
[18] = S. cerevisiae deletion strains, locus YMR219W, strain ESC1, stronger effect = lower value
[19] = S. cerevisiae deletion strains, locus YMR263W, strain SAP30, stronger effect = lower value
[20] = S. cerevisiae deletion strains, locus YNL153C, strain GIM3, stronger effect = lower value
[21] = S. cerevisiae deletion strains, locus YNL298W, strain CLA4 (second series), stronger effect = lower value
[22] = S. cerevisiae deletion strains, locus YNL322C, strain KRE1, stronger effect = lower value
[23] = S. cerevisiae deletion strains, locus YNR030W, strain Alg12, stronger effect = lower value
[24] = S. cerevisiae deletion strains, locus YOL006C, strain TOP1, stronger effect = lower value
[25] = S. cerevisiae deletion strains, locus YPL055C, strain LGE1, stronger effect = lower value
[26] = S. cerevisiae deletion strains, locus YPL241C, strain CIN2, stronger effect = lower value
[27] = S. cerevisiae deletion strains, locus YPR135W, strain CTF4, stronger effect = lower value
[28] = S. cerevisiae strains, strain wild type, stronger effect = lower value
[29] = S. cerevisiae deletion strains, locus YCL061C, strain MRC1, stronger effect = lower value

Measured: normalized growth

CSc1ncc(C#N)c2nc(-c3ccc(N(C)C)cc3)nn12
inactive: [1] 1.01 | [2] 0.991 | [3] 0.974 | [4] 0.966 | [5] 1 | [6] 0.983 | S. cerevisiae deletion strains, locus YGR229C, strain SMI1, stronger effect = lower value 1 | [7] 1 | [8] 1.05 | [9] 1.01 | [10] 0.975 | [11] 0.994 | [12] 1.01 | [13] 1.08 | [14] 1.02 | [15] 1.02 | [16] 1.09 | [17] 1.05 | [18] 1.01 | [19] 1.01 | [20] 0.985 | [21] 1.04 | [22] 1 | [23] 1.03 | [24] 1.04 | [25] 1.01 | [26] 1.01 | [27] 0.968 | [28] 1

O=S(=O)(Oc1ccc(OCc2ccccc2)cc1)c1cc(Cl)cc(Cl)c1
inactive: [1] 1.01 | [2] 1.01 | [29] 1.01 | [3] 0.987 | [4] 1 | [5] 0.959 | [6] 1 | [7] 0.881 | [8] 0.983 | [9] 1 | [10] 1.01 | [11] 1.01 | [13] 1.01 | [14] 1.01 | [15] 0.943 | [16] 0.985 | [17] 0.966 | [18] 0.993 | [19] 1.01 | [20] 0.998 | [21] 1.01 | [22] 1 | [23] 0.998 | [24] 0.779 | [25] 0.969 | [26] 1 | [27] 0.988 | [28] 1

Fc1cc(F)cc(COc2cc(Cl)cc(Cl)c2)c1
inactive: [1] 1 | [2] 0.987 | [29] 0.96 | [3] 1.01 | S. cerevisiae deletion strains, locus YDL134C, strain PPH21, stronger effect = lower value 0.992 | [4] 0.885 | [5] 1.01 | [6] 0.96 | [8] 0.959 | [9] 0.968 | [10] 0.985 | [11] 0.913 | [12] 0.967 | [13] 1.01 | [14] 0.972 | [15] 0.822 | [16] 0.943 | [17] 1.01 | [18] 0.984 | [19] 0.97 | S. cerevisiae deletion strains, locus YMR307W, strain GAS1, stronger effect = lower value 0.739 | [20] 1 | [21] 0.919 | [22] 0.987 | [23] 0.928 | [24] 0.8 | [25] 0.922 | [27] 0.886 | [28] 0.96
active: [7] 0.522 | [26] 0.832
